# Experimental data reported in PubChem BioAssay (EPA / NIEHS).
# Inconclusive results are not listed. The source made the active and inactive calls. The calls were made as follows, unless noted: active = hit-call score of the fitted dose curve at least 0.9, where 1 is the maximum; inactive = score below 0.9.
# Tests used:
# [1] = CCTE_Shafer_MEA_dev_inter_network_spike_interval_mean: CCTE's Neural Network Formation Assay for Mean Inter-network Spike Interval, Shafer Lab (AID 2284047)
# In short: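 Primary rat cortical neurons on 16-electrode MEA wells, exposed from plating day 0 through DIV 12, compound renewed at DIV 5 and 9 media changes. Mean interval between network-spike peaks recorded DIV 5, 7, 9, 12; collapsed as trapezoidal AUC, fitted downward versus DMSO.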
# [2] = CCTE_Shafer_MEA_dev_network_spike_number: CCTE's Neural Network Formation Assay for Number of Network Spikes, Shafer Lab (AID 2284048);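 also: synchronized bursts across electrodes counted on days 5 7 9 12 and integrated as AUC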;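 as to AC50: fit as a loss of signal meaning fewer network spikes than DMSO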
# In short: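 Extracellular recordings from 16-electrode wells track network formation in rat cortical cultures under continuous treatment from plating. The endpoint is network spike number, expressed as AUC across DIV 5–12 relative to DMSO vehicle.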
# [3] = CCTE_Shafer_MEA_dev_network_spike_peak: CCTE's Neural Network Formation Assay for Mean Number of Electrodes in Network Spike, Shafer Lab (AID 2284049);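 as to AC50: fitted for loss of signal meaning fewer electrodes in network spikes than DMSO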
# In short: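 Continuous 12-day exposure of rat cortical cultures, starting at plating, on MEA plates. Endpoint: electrodes participating in network-spike peaks, AUC across DIV 5–12, DMSO as negative control.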
# [4] = CCTE_Shafer_MEA_dev_spike_duration_mean: CCTE's Neural Network Formation Assay for Mean Spike Duration, Shafer Lab (AID 2284051);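 also: mean network spike duration pooled as area under curve over DIV 5 to 12 recordings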;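 as to AC50: potency for a decrease in mean network spike duration versus DMSO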
# In short: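 Primary rat cortical neurons on 16-electrode MEA wells (PEI-coated, laminin in plating drop), exposed from plating through DIV 12 with compound renewed at DIV 5 and 9. Mean network-spike duration recorded DIV 5, 7, 9, 12; trapezoidal AUC across days, DMSO baseline.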
# [5] = CCTE_Shafer_MEA_dev_network_spike_duration_std: CCTE's Neural Network Formation Assay for Standard Deviation of Network Spike Duration, Shafer Lab (AID 2284052);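 also: area under curve of spike duration SD across recording days 5 to 12; hits are decreases in network spike duration SD versus DMSO vehicle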
# In short: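 Primary rat cortical neurons on PEI-coated 16-electrode MEA wells, exposed from plating day 0 through day 12 with compound renewed at DIV 5 and 9. Network spike duration SD recorded on days 5, 7, 9, 12, collapsed as trapezoidal AUC; loss-of-signal fit versus DMSO.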
# [6] = CCTE_Shafer_MEA_dev_per_network_spike_spike_number_mean: CCTE's Neural Network Formation Assay for Mean Number of Spikes in a Network Spike, Shafer Lab (AID 2284053)
# In short: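 Primary rat cortical neurons on 48-well, 16-electrode MEA plates were exposed from plating to DIV 12, with dosing renewed on DIV 5 and 9. Spikes per network spike (0.05 s peak window) were recorded on DIV 5, 7, 9 and 12 and collapsed as trapezoidal AUC versus DMSO.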
# [7] = CCTE_Shafer_MEA_dev_per_network_spike_spike_percent: CCTE's Neural Network Formation Assay for Percent of Spikes in a Network Spike, Shafer Lab (AID 2284054)
# In short: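 Developing networks of rat cortical neurons are dosed at day 0 and recorded extracellularly four times up to day 12. The endpoint is the area under the curve of percent spikes in network spikes, fitted in the negative direction relative to DMSO.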
# [8] = system: DIO2 (gene 1734); experiment: CCTE_GLTED_hDIO2: CCTE's human Deiodinase 2 (DIO2) Inhibition Assay, Great Lakes Toxicology and Ecology Division (GLTED) Lab (AID 2284050; active = hit-call score of the fitted dose curve at least 0.9, where 1 is the maximum)
# In short: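 Iodide released by human deiodinase 2 over 3 h with test chemical, measured spectrophotometrically via Sandell-Kolthoff cerium/arsenic reaction. Run n=3; inhibition referenced to DMSO.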
# [9] = CCTE_Shafer_MEA_dev_LDH: CCTE's Lactate Dehydrogenase Assay for Cytotoxicity in the Neural Network Formation Assay, Shafer Lab (AID 2284068; active = hit-call score of the fitted dose curve at least 0.9, where 1 is the maximum;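 also: exposure for twelve days from plating with re-dosing on DIV 5 and 9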)
# In short: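 Primary rat cortical neurons were plated on PEI/laminin MEA plates and exposed from day 0 for twelve days, with compound renewed at DIV 5 and 9. Cytotoxicity was determined by spectrophotometric LDH assay relative to DMSO.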
compound,measurement,setting,value
FC(F)=C(F)OC(F)(F)C(F)(F)C(F)(F)F,outcome,[1],inactive
same,outcome,[2],inactive
same,outcome,[3],inactive
same,outcome,[4],inactive
same,outcome,[5],inactive
same,outcome,[6],inactive
same,outcome,[7],inactive
O=S1(=O)OC(c2ccc(O)cc2)(c2ccc(O)cc2)c2ccccc21,AC50,[8],100 µM (active)
Oc1ccc(Cl)cc1Cc1cc(Cl)ccc1O,AC50,[8],88.4 µM (active)
O=S(=O)(O)c1ccccc1C=Cc1ccc(-c2ccc(C=Cc3ccccc3S(=O)(=O)O)cc2)cc1,outcome,[8],inactive
N[C@H]1C(O)O[C@H](CO)[C@H](O)[C@@H]1O (stereo not given in full),outcome,[1],inactive
same,outcome,[2],inactive
same,AC50,[3],25.4 µM (active)
same,AC50,[4],25.3 µM (active)
same,outcome,[5],inactive
same,AC50,[6],25.6 µM (active)
same,AC50,[7],27.4 µM (active)
same,AC50,[9],15 µM (active)
COC(F)(F)C(F)(C(F)(F)F)C(F)(F)F,outcome,[1],inactive
same,outcome,[2],inactive
same,outcome,[3],inactive
same,outcome,[4],inactive
same,outcome,[5],inactive
same,outcome,[6],inactive
same,outcome,[7],inactive
CCCCCCCC/C=C\CCCCCCCC(=O)O,AC50,[8],79.4 µM (active)
CC=CC(F)(F)C(F)(F)C(F)(F)F,outcome,[1],inactive
same,outcome,[2],inactive
same,outcome,[3],inactive
same,outcome,[4],inactive
same,outcome,[5],inactive
same,outcome,[6],inactive
same,AC50,[7],3.82 µM (active)
O=C(C=Cc1ccccc1)OCc1ccccc1,AC50,[8],14.6 µM (active)
CCCCCCCC/C=C\CCCCCCCC(=O)OCCO,AC50,[8],19.5 µM (active)
CN(C)c1ccc(C(=N)c2ccc(N(C)C)cc2)cc1,outcome,[1],inactive
same,AC50,[2],1.35 µM (active)
same,AC50,[3],2.88 µM (active)
same,AC50,[4],2.42 µM (active)
same,AC50,[5],1.73 µM (active)
same,AC50,[6],2.39 µM (active)
same,AC50,[7],1.63 µM (active)
same,AC50,[9],3.2 µM (active)
CCOC(F)(F)C(F)(F)C(F)(F)C(F)(F)F,outcome,[1],inactive
same,outcome,[2],inactive
same,outcome,[3],inactive
same,outcome,[4],inactive
same,outcome,[5],inactive
same,outcome,[6],inactive
same,outcome,[7],inactive
